Experiment [1] is described as follows: qHTS assay for small molecule agonists of the p53 signaling pathway (AID 651631; calls by dose curve; further: nearly all actives have a fitted effect of over 15% in size; further: potency means the concentration at half of the fitted maximal effect). A digest of the protocol:
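Stably transfected HCT-116 cells (beta-lactamase behind p53 response elements) get compounds after a 5 h settling period; 16 h later at 37 °C, FRET substrate is loaded and fluorescence read after 2 h.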
A general note: Quantitative high-throughput screening tests each substance at several concentrations.

A short description of experiment [2]: qHTS assay for small molecule agonists of the p53 signaling pathway - cell viability (AID 651633; calls by dose curve; further: nearly all actives have a fitted effect of over 30% in size; further: potency means the concentration at half of the fitted maximal effect). In outline: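 p53RE-bla cells, seeded at 4,000 per well and rested 5 h at 37 C/5% CO2, received compounds in DMSO for 16 h at 37 C. CellTiter-Glo was then added, and luminescence was read after 30 min at room temperature to gauge cytotoxicity.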
A short description of experiment [3]: qHTS assay to test for compound auto fluorescence at 460 nm (blue) in HEK293 cells (AID 720678). A digest of the protocol: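 Intrinsic compound fluorescence is recorded in live HEK293 cultures after overnight incubation at 37C, 5% CO2, using excitation 405 nm and emission 460 nm. Values are referenced to triamterene.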
Experiment [4] is described as follows: qHTS assay to test for compound auto fluorescence at 535 nm (green) in HEK293 cells (AID 720680).
A short description of experiment [5]: qHTS assay to test for compound auto fluorescence at 590 nm (red) in HepG2 cell free culture (AID 720684). In outline: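 Ex 540 / Em 590 nm read of compound in cell-free MEM (10% FBS). Rose Bengal sodium reference.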
Experiment [6] addresses Glucocorticoid receptor (Homo sapiens) (UniProt P04150). As to the kind of experiment: qHTS assay to identify small molecule agonists of the glucocorticoid receptor (GR) signaling pathway (AID 720691; active means well fitted activation curve with a large enough effect in the signal ratio in the repeat runs, not every such curve was filed as active; inconclusive means weak or mixed curves, or effect the other way; inactive means no such curve, though single readings can be large or run the other way; the % refers to the signal ratio). In outline:
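HeLa GR-bla reporter line; cells pre-incubated 4 h, compound in DMSO 18 h at 37 C; LiveBLAzer B/G FRET substrate 2 h RT; fluorescence intensity read-out.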

Experiment [7] in a line: qHTS assay for identifying genotoxic compounds that show differential cytotoxicity against isogenic chicken DT40 cell lines with known DNA damage response pathways - wild type cell line (AID 743012). Further: nearly all actives have a fitted effect of over 60% in size. Further: potency means the concentration at half of the fitted maximal effect. A digest of the protocol: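 CellTiter-Glo luminescence readout of viability in wild type DT40 cells after 40 h compound exposure at 37 C/5% CO2; 300 cells/well; reagent incubated 30 min at room temperature before reading.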

A short description of experiment [8]: qHTS assay to identify small molecule antagonists of the androgen receptor (AR) signaling pathway using the MDA cell line - cell viability counter screen (AID 743041; further: nearly all actives have a fitted effect of over 45% in size; further: potency means the concentration at half of the fitted maximal effect). In outline:
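In this qHTS counter assay, fluorescence intensity after CellTiter-Fluor addition indicated viability of MDA-kb2 AR-luc cells given compounds and R1881 for 16 h at 37C.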

Experiment [9] is described as follows: qHTS assay to identify small molecule antagonists of the thyroid receptor (TR) signaling pathway - cell viability counter screen (AID 743064). Further: nearly all actives have a fitted effect of over 50% in size. Further: potency means the concentration at half of the fitted maximal effect. In outline:
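Counter screen for cytotoxicity: compound plus T3 (1 nM final) on GH3.TRE-Luc cells, 23.5 h at 37 °C, then fluorescence viability readout with CellTiter-Fluor.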

Experiment [10] concerns the target Estrogen receptor (Homo sapiens) (UniProt P03372). Briefly: qHTS assay to identify small molecule agonists of the estrogen receptor alpha (ER-alpha) signaling pathway (AID 743075; calls by dose curve;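 further: HEK293 GripTite cells with ER-alpha and UAS-driven beta-lactamase reporter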; further: potency means the concentration at half of the fitted maximal effect).
Experiment [11] can be described thus: qHTS assay to identify small molecule antagonists of the estrogen receptor alpha (ER-alpha) signaling pathway using the BG1 cell line (AID 743080; calls by dose curve;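 further: BG1 cells stimulated with 17beta-estradiol alongside compound; nearly all actives have a fitted effect of over 25% in size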; further: potency means the concentration at half of the fitted maximal effect). A digest of the protocol:
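Readout is ONE-Glo luminescence, taken 30 min at room temperature after reagent addition, preceded by a CellTiter-Fluor viability read; BG1-Luc-4E2 cells had received compound and 17beta-estradiol for 21.5 h at 37 C.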

Experiment [12] has as its target Nuclear receptor subfamily 1 group I member 2 (Rattus norvegicus) (UniProt Q9R1A7). Briefly: Rat pregnane X receptor (rPXR) activation by small molecules, qHTS assay (AID 1346983). Further: nearly all actives have a fitted effect of over 20% in size. Particulars: rPXR luciferase reporter cells, One-Glo luminescence, 24 h; max activation: stronger effect = higher value. A digest of the protocol:
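Cell-based rPXR luciferase reporter assay, 2,000 cells per well, rested 5hr at 37 C before compound addition in DMSO, then 24 hr at 37 C. One-Glo reagent was added and luminescence read after 30 min at room temperature.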

In experiment [13] the target is Nuclear receptor subfamily 1 group I member 2 (Homo sapiens) (UniProt O75469). Briefly: CYP3A4 induction through human pregnane X receptor (PXR) by small molecules, qHTS assay (AID 1346984). Further: nearly all actives have a fitted effect of over 40% in size. In outline:
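HepG2-derived DPX-2 line carrying PXR plus a CYP3A4-promoter luciferase reporter; cells plated 5 hr, compound-exposed 24 hr at 37C. CYP3A4 activity probed with 3uM (final) Luciferin-IPA for 3hr, then luciferase read after One-Glo.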

Experiment [14] has the same target. Briefly: Human pregnane X receptor (PXR) activation by small molecules, qHTS assay (AID 1346985). Further: nearly all actives have a fitted effect of over 40% in size. In outline:
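DPX-2 cells (HepG2 co-transfected with a PXR response element and a CYP3A4-promoter luciferase construct) were seeded at 2,000 per well, rested 5 hr at 37C, then exposed to DMSO-dissolved compounds for 24 hr. Activation was read as luciferase luminescence.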

The nature of experiment [15]: qHTS assay to test for compound auto fluorescence at 590 nm (red) in HEK293 cells (AID 720679). A digest of the protocol: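 Red autofluorescence, HEK293 cells: 2,000 cells/well; attach 4-5 hr 37C; add 23 nL cpd or DMSO; incubate o/n 37C 5% CO2; read Ex540/Em590; Rose Bengal sodium reference.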
Experiment [16] in a line: qHTS assay for identifying genotoxic compounds that show differential cytotoxicity against isogenic chicken DT40 cell lines with known DNA damage response pathways - Rev3 mutant cell line (AID 743014). Further: nearly all actives have a fitted effect of over 55% in size. Further: potency means the concentration at half of the fitted maximal effect.
Experiment [17] can be described thus: qHTS assay to identify small molecule antagonists of the androgen receptor (AR) signaling pathway - cell viability counter screen (AID 743033; further: nearly all actives have a fitted effect of over 45% in size).
For experiment [18], the target named is Estrogen receptor (Homo sapiens) (UniProt P03372). Briefly: qHTS assay to identify small molecule agonists of the estrogen receptor alpha (ER-alpha) signaling pathway using the BG1 cell line (AID 743079). Further: nearly all actives have a fitted effect of over 20% in size. Further: potency means the concentration at half of the fitted maximal effect.
Sequence of Estrogen receptor (Homo sapiens) (P03372 whole entry, looked up): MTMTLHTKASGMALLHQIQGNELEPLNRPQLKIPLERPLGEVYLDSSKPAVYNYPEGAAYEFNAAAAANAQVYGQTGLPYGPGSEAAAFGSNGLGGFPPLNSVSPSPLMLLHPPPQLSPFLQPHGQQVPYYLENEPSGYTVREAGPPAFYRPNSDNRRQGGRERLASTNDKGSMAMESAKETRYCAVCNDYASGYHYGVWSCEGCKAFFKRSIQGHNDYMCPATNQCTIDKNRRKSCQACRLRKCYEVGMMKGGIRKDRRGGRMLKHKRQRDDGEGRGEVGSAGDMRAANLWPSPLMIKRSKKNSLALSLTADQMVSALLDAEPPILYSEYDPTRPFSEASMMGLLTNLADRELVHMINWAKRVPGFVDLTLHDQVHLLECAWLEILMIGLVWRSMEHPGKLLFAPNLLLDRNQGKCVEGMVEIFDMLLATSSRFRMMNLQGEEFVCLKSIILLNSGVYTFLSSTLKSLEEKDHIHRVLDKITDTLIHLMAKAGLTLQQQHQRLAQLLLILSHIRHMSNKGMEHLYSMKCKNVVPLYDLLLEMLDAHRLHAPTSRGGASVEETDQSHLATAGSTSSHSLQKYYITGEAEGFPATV
Experiment [19] deals with Peroxisome proliferator-activated receptor gamma (Homo sapiens) (UniProt P37231). Briefly: qHTS assay to identify small molecule agonists of the peroxisome proliferator-activated receptor gamma (PPARg) signaling pathway (AID 743094; active means well fitted activation curve with a large enough effect in the signal ratio in the repeat runs, not every such curve was filed as active; inconclusive means weak or mixed curves, or effect the other way; inactive means no such curve, though single readings can be large or run the other way; the % refers to the signal ratio). In outline:
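HEK293H PPARg-bla cells, 5 h settle at 37C/5% CO2; compound (DMSO) 17 h, 37C; B/G FRET substrate 1 h RT; fluorescence intensity read-out. qHTS format.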

A short description of experiment [20]: qHTS assay to identify small molecule that activate the aryl hydrocarbon receptor (AhR) signaling pathway - cell viability counter screen (AID 743086).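 Further: HepG2 liver cells carrying the AhR DRE luciferase reporter; series mostly up to about 70 µM; nearly all actives have a fitted effect of over 45% in size.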 A digest of the protocol: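 HepG2-AhR-luc (HG2L7.5c1) cells, 4000/well, were preincubated 5 h at 37C, exposed to compound in qHTS format for 24 hr at 37C, then given CellTiter-Fluor for 30 min; viability was read as fluorescence in the reporter wells.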

“And” between values parts separate entries of the source, which are not always exact repeats. Identical values can stand only once. The source holds several records for some structures; these can differ, active in one and inactive in another. The source made the active and inactive calls. Unless noted, the call rests on the fitted dose curve; in most records, active means well fitted curve in the direction sought with a large enough effect in the repeat runs; inconclusive means weak or mixed curves; inactive means no such curve, though single readings can be large; an effect the other way counts as inactive or inconclusive.
On the % scale 0 is the no-effect control and ±100 the full control effect.

Sequence of Nuclear receptor subfamily 1 group I member 2 (Rattus norvegicus) (Q9R1A7 whole entry, looked up): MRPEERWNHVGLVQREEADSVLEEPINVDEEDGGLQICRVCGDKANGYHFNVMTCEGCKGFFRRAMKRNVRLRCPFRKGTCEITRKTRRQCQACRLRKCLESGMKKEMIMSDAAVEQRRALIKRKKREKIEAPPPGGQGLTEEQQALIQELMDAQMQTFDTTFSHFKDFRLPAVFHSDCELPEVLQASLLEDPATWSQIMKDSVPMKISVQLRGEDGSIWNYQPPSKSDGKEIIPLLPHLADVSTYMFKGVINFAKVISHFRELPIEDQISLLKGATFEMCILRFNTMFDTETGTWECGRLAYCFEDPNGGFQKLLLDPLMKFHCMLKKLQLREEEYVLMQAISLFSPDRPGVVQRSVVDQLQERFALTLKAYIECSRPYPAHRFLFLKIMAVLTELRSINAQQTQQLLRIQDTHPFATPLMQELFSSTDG
Sequence of Peroxisome proliferator-activated receptor gamma (Homo sapiens) (P37231 whole entry, looked up): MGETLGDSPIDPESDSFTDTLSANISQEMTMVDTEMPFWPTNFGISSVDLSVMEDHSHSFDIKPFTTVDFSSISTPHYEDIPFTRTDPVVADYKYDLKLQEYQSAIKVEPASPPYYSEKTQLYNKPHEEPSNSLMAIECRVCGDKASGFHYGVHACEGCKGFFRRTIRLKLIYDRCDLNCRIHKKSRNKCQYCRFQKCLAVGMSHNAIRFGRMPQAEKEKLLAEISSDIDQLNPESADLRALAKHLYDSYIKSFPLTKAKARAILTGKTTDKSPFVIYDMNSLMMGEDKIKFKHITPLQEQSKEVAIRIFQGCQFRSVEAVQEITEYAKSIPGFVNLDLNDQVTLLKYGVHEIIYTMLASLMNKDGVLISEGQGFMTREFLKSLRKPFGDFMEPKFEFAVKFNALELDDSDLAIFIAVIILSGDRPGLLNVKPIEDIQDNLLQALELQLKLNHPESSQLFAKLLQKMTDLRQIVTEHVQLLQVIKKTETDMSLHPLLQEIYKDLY
Sequence of Glucocorticoid receptor (Homo sapiens) (P04150 whole entry, looked up): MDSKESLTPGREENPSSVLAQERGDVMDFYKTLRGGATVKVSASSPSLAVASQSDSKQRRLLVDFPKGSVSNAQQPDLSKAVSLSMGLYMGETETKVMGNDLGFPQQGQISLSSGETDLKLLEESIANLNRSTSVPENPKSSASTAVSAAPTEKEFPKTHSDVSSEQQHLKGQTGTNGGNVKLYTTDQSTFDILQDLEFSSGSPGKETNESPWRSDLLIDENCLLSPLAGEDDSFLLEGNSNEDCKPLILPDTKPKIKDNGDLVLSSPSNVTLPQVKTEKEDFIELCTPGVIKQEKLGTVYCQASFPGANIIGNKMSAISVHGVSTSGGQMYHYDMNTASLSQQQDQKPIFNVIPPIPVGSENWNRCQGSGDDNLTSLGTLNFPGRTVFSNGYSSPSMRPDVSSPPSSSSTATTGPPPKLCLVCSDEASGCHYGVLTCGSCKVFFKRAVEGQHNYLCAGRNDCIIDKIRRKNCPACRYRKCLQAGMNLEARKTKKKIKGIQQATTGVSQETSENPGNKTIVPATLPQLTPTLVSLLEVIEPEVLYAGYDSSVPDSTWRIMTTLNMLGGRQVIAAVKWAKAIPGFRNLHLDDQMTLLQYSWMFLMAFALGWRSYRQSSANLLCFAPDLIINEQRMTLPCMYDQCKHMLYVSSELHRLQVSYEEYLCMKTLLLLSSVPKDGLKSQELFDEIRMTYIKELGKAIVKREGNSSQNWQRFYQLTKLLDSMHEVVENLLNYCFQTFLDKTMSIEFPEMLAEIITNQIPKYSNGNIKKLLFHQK

Take `COC(COC(N)=O)C1=C(N2CC2)C(=O)C(C)=C(N2CC2)C1=O` (stereo unspecified): the Potency was 298 nM (active) in experiment [1]; 7500 nM (active) in experiment [2]; 4.2 nM (active) in [7]; 13300 nM (active) in [8]; 841 nM (active) in [9]; 531 nM (active) in experiment [11]. Also, the Potency entry in [3], in [4], in experiment [6], in experiment [10], in [13] and in experiment [14] was “inactive” in each case. The compound was classed as inactive in experiment [5]. In experiment [12], the max activation is -20.2% (inactive).

With `CCNCC(O)c1cccc(O)c1` (stereo unspecified), the Potency result in experiment [1], in experiment [2], in experiment [4], in experiment [6], in experiment [7] and in [16] was “inactive” throughout. For the same compound, the Potency result in experiment [17], in experiment [8], in experiment [9], in experiment [10], in experiment [18] and in experiment [11] was “inactive” throughout. Besides, the Potency entry in experiment [19], in experiment [13] and in [14] was “inactive” throughout. Moreover, the call in experiment [15] and in [5] was inactive. The max activation in [12] was 1.03% (inactive).

For the compound `Clc1ccc2c(c1)C(c1ccccc1)=NCc1nncn1-2`, the Potency result in [1], in [3], in experiment [4], in experiment [6], in [7] and in [17] was “inactive” in each case. Moreover, the Potency result in experiment [8], in experiment [9], in experiment [10], in experiment [18], in experiment [11] and in [20] was “inactive” throughout. The Potency result in experiment [19], in [13] and in [14] was “inactive” in each case. For the same compound, the compound was classed as inactive in experiment [15] and in [5]. Besides, in [12], the max activation is -10.5% (inactive).

For the compound `CN[C@H]1C[C@@H](N)[C@H](O)[C@@H](O[C@@H]2O[C@H](CO)[C@H](O)[C@@H]3OC4(O[C@H]23)O[C@H](C(N)CO)[C@H](O)[C@H](O)[C@H]4O)[C@@H]1O` (stereo partly specified), the Potency result in experiment [1], in experiment [3], in experiment [4], in [7], in experiment [16] and in [17] was “inactive” throughout. The Potency result in experiment [8], in experiment [9], in [10], in experiment [18], in [20] and in experiment [19] was “inactive” each time. The Potency entry in [13] and in experiment [14] was “inactive” in each case. In addition, the result in experiment [15] and in experiment [5] was inactive. Also, in [12], the max activation is -3.01% (inactive).

`Cc1ccccc1-n1c(C)nc2ccccc2c1=O`: the Potency result in [1], in experiment [2], in experiment [3], in [4], in experiment [6] and in experiment [17] was “inactive” in each case. For the same compound, the Potency entry in [8], in experiment [10], in [11], in experiment [19], in experiment [13] and in experiment [14] was “inactive” in each case. Further, the compound was classed as inactive in [15] and in experiment [5]. The Potency in experiment [7] was 42800 nM (active); in experiment [16] it was 53900 nM (active); in [9] it was “inactive and 24.1 µM (active)”; in experiment [18], “inactive and 53.9 µM (active)”. For the same compound, the max activation in experiment [12] was 9.97% (inactive).

`C[C@]12CC[C@H]3[C@@H](CCC4=C(O)C(=O)CC[C@@H]43)[C@@H]1CC[C@@H]2OC(=O)CCC1CCCC1`: the Potency result in experiment [1], in experiment [2], in experiment [3], in experiment [4], in [6] and in experiment [16] was “inactive” in each case. In addition, the Potency result in experiment [17], in experiment [8], in [9], in experiment [11], in [19] and in experiment [13] was “inactive” each time. In addition, in experiment [14], the Potency entry was “inactive”. For the same compound, the outcome in experiment [5] was inactive. For the same compound, the Potency was 952 nM [inconclusive] (active) in [10] and 119 nM (active) in experiment [18]. In experiment [12], the max activation is -2.22% (inactive).

Consider `C[C@@H](Cc1ccccc1)N(C)C`, for which the Potency result in experiment [1], in [2], in experiment [3], in experiment [4], in [7] and in [16] was “inactive” each time. Also, the Potency result in [8], in [9], in experiment [20], in [19], in experiment [13] and in experiment [14] was “inactive” each time. Further, the max activation in experiment [12] is -2.61% (inactive).

These data come from PubChem BioAssay (Tox21).
